Laboratory results taken from PubChem BioAssay AID1159580 (chemical genetic matrix, 2015).
Values joined by “and” are separate entries in the source; they are usually repeats but may differ in a detail not shown here. Equal entries are not always repeated. The whole screen tested about 5,500 compounds, of which about 2,000 (36%) were called active. About 18% were inconclusive and are not listed. Rule as the data show it: active = normalized growth mostly below about 0.91 (no sharp cut-off); inconclusive = no clear call, values can overlap the other calls; inactive = mostly above about 0.92. This is one part of the list.

Test: chemical genetic growth profiling, strain panel (AID 1159580);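 also: tested at 20 µM; growth read once vehicle control cultures reached saturation at 30 °C; 1 = growth at the plate median or of vehicle wells; lower values mean less growth of the strain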
Conditions: S. cerevisiae deletion strains, growth OD

Measured: normalized growth

OC[C@H]1O[C@@](CO)(O[C@@H]2O[C@H](CO)[C@@H](O)[C@H](O)[C@H]2O)[C@@H](O[C@@H]2O[C@H](CO)[C@@H](O)[C@H](O)[C@H]2O)[C@@H]1O
inactive: locus YAL013W, strain DEP1, hits give low values 1.02 | locus YAL021C, strain ccr4, hits give low values 1.01 | locus YAL026C, strain drs2, hits give low values 1.02 | locus YAL030W, strain snc1, hits give low values 1.02 | locus YBL061C, strain skt5, hits give low values 1.02 | locus YBR009C, strain hhf1, hits give low values 1.02 | locus YBR021W, strain FUR4, hits give low values 1.01 | locus YBR023C, strain chs3, hits give low values 1.02 | locus YBR171W, strain sec66, hits give low values 1.03 | locus YBR229C, strain ROT2, hits give low values 1.01 | locus YBR231C, strain swc5, hits give low values 1.02 | locus YBR279W, strain paf1, hits give low values 1.02 | locus YCL011C, strain gbp2, hits give low values 1.02 | locus YCL016C, strain dcc1, hits give low values 1.02 | locus YCL029C, strain bik1, hits give low values 1.05 | locus YCL061C, strain MRC1, hits give low values 1.01 | locus YCL069W, strain vba3, hits give low values 1.01 | locus YCR088W, strain abp1, hits give low values 1.01 | locus YDL005C, strain med2, hits give low values 1.02 | locus YDL035C, strain GPR1, hits give low values 1.04 | locus YDL040C, strain nat1, hits give low values 1.01 | locus YDL074C, strain BRE1, hits give low values 1.09 | locus YDL101C, strain DUN1, hits give low values 1.02 | locus YDL134C, strain PPH21, hits give low values 1.05 | locus YDL185W, strain tfp1, hits give low values 1.01 | locus YDL192W, strain arf1, hits give low values 1.04 | locus YDR001C, strain nth1, hits give low values 1.02 | locus YDR069C, strain doa4, hits give low values 1.04 | locus YDR101C, strain arx1, hits give low values 1.01 | locus YDR137W, strain rgp1, hits give low values 1.02 | locus YDR159W, strain sac3, hits give low values 1.02 | locus YDR162C, strain NBP2, hits give low values 1.07 | locus YDR195W, strain ref2 1.01 | locus YDR297W, strain sur2, hits give low values 1.02 | locus YDR318W, strain mcm21, hits give low values 1.06 | locus YDR334W, strain swr1, hits give low values 1.02 | locus YDR335W, strain msn5, hits give low values 1.02 | locus YDR388W, hits give low values 1.01 | locus YDR392W, strain spt3, hits give low values 0.969 | locus YDR502C, strain sam2, hits give low values 1.05 | locus YEL003W, strain gim4, hits give low values 1.03 | locus YEL037C, strain rad23, hits give low values 1.02 | locus YEL061C, strain CIN8 (second series), hits give low values 1.02 | locus YEL061C, strain CIN8, hits give low values 1.01 | locus YER015W, strain faa2, hits give low values 1.02 | locus YER016W, strain bim1, hits give low values 1.02 | locus YER110C, hits give low values 1.01 | locus YER111C, strain swi4, hits give low values 1.02 | locus YER155C, strain BEM2 (second series), hits give low values 1.03 | locus YER155C, strain BEM2, hits give low values 1.02 | locus YER167W, strain BCK2, hits give low values 1.01 | locus YFR010W, strain ubp6, hits give low values 1.02 | locus YGL078C, strain dbp3, hits give low values 1.04 | locus YGL086W, strain mad1, hits give low values 1.03 | locus YGL167C, strain pmr1, hits give low values 1.02 | locus YGL173C, strain kem1, hits give low values 1.03 | locus YGL227W, strain vid30, hits give low values 1.02 | locus YGL240W, strain doc1, hits give low values 1.02 | locus YGL248W, strain PDE1, hits give low values 1.05 | locus YGL253W, strain hxk2, hits give low values 1.02 | locus YGR078C, strain PAC10, hits give low values 1.04 | locus YGR135W, strain pre9, hits give low values 1.04 | locus YGR252W, strain gcn5, hits give low values 1.09 | locus YHR013C, strain ard1, hits give low values 1.03 | locus YHR027C, strain rpn1, hits give low values 1.02 | locus YHR030C, strain SLT2, hits give low values 1.01 | locus YHR079C, strain IRE1 (second series), hits give low values 1.01 | locus YHR079C, strain IRE1, hits give low values 1.02 | locus YHR094C, strain hxt1, hits give low values 1 | locus YHR129C, strain ARP1, hits give low values 1.02 | locus YHR142W, strain chs7, hits give low values 1.01 | locus YHR200W, strain rpn10, hits give low values 1.03 | locus YIL066C, strain RNR3, hits give low values 1.03 | locus YIL073C, strain SPO22, hits give low values 1.05 | locus YIL125W, strain kgd1, hits give low values 1.02 | locus YIR030C, strain dcg1, hits give low values 1.01 | locus YJL092W, strain hpr5, hits give low values 1.02 | locus YJL095W, strain BCK1 (second series), hits give low values 1.02 | locus YJL095W, strain BCK1, hits give low values 1.08 and 1 | locus YJL115W, strain asf1, hits give low values 1.02 | locus YJL129C, strain trk1, hits give low values 1.01 | locus YJL134W, strain LCB3, hits give low values 1.01 | locus YJL154C, strain vps35, hits give low values 1.01 | locus YJL164C, strain tpk1, hits give low values 1 | locus YJL166W, strain qcr8, hits give low values 1.02 | locus YJL168C, strain set2, hits give low values 1.02 | locus YJL187C, strain SWE1 (second series), hits give low values 1.05 | locus YJL187C, strain SWE1, hits give low values 1.02
